Results taken from PubChem BioAssay (NCATS).
Several values for one entry are separate records, joined by “and”; a condition that tells them apart may be missing. Identical values can stand only once. Results filed as inconclusive are left out. Some structures have more than one record in an assay (separate samples or runs), and their calls can disagree. Values without a mark were called inactive. Activity calls are given as the source filed them. The call rests on the fitted dose curve; in most records, active means well fitted curve in the direction sought with a large enough effect; inconclusive means small, poorly fitted or top-dose-only effect, or another doubt; inactive means no such curve, though single readings can be large; an effect the other way counts as inactive or inconclusive.

How the values were obtained:
HEK293 = assay: Cytotoxic Profiling of Annotated Libraries Using Quantitative High-Throughput Screening (AID 1296008); settings: Five cell lines viability, CellTiter-Glo ATP luminescence, 48-72 h; max response: active compounds read low; further: nearly all actives have a fitted effect of over 60% in size
Procedure, shortened: (§1)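 Cytotoxicity was measured as CellTiter-Glo ATP luminescence, read after 10 min at room temperature. Compound treatment of the cells lasted 48 or 72 hr at 37 degrees Celsius in a qHTS format.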

MCC-13 = assay: qHTS assay to identify novel small-molecules to repurpose for Merkel cell carcinoma treatment (AID 1296009); settings: MCC and control cell lines, CellTiter-Glo viability, 72 h; series mostly up to 46 µM; further: nearly all actives have a fitted effect of over 60% in size
Procedure, shortened: (§2)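 After compound transfer in DMSO, plates were kept 72 hr at 37 degree celsius. Luminescent ATP signal from CellTiter-Glo served as viability measure, normalized against DMSO and no-cell controls.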

MKL-2 = assay: as above; settings: MCC and control cell lines, CellTiter-Glo viability, 72 h; series mostly up to 46 µM
Procedure, shortened: as §2

C33A = assay: Primary qHTS to identify gynecologic anti-cancer compounds using libraries of approved drugs and bioactive compounds (AID 1345084); settings: Gynecologic cancer cell panel viability, ATPlite luminescence, 48 h; series mostly up to 57.5 µM; further: nearly all actives have a fitted effect of over 55% in size
Procedure, shortened: (§3)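 Cells, 1,000 per well, were allowed to settle for 16 h at 37 C before compound addition. Five concentrations were tested for 48 h, and viability was read by ATPlite luminescence after 15 min at room temperature.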

CAOV3 = assay: as above; settings: Gynecologic cancer cell panel viability, ATPlite luminescence, 48 h; series mostly up to 57.5 µM
Procedure, shortened: as §3

CASKI = assay: as above; settings: Gynecologic cancer cell panel viability, ATPlite luminescence, 48 h; series mostly up to 57.5 µM
Procedure, shortened: as §3

JEG-3 = assay: as above; settings: Gynecologic cancer cell panel viability, ATPlite luminescence, 48 h; series mostly up to 57.5 µM
Procedure, shortened: as §3

KB-3-1 = assay: Cytotoxic Profiling of Annotated Libraries Using Quantitative High-Throughput Screening (AID 1296008); settings: Five cell lines viability, CellTiter-Glo ATP luminescence, 48-72 h; max response: active compounds read low; further: nearly all actives have a fitted effect of over 60% in size
Procedure, shortened: as §1

NIH3T3 = assay: as above; settings: Five cell lines viability, CellTiter-Glo ATP luminescence, 48-72 h; max response: active compounds read low
Procedure, shortened: as §1

MKL-1 = assay: qHTS assay to identify novel small-molecules to repurpose for Merkel cell carcinoma treatment (AID 1296009); settings: MCC and control cell lines, CellTiter-Glo viability, 72 h; series mostly up to 46 µM; further: nearly all actives have a fitted effect of over 60% in size
Procedure, shortened: as §2

WaGa = assay: as above; settings: MCC and control cell lines, CellTiter-Glo viability, 72 h; series mostly up to 46 µM
Procedure, shortened: as §2

HaCat [1] = assay: Cytotoxic Profiling of Annotated Libraries Using Quantitative High-Throughput Screening (AID 1296008); settings: Five cell lines viability, CellTiter-Glo ATP luminescence, 48-72 h; max response: active compounds read low; further: nearly all actives have a fitted effect of over 60% in size
Procedure, shortened: as §1

MCC-26 = assay: qHTS assay to identify novel small-molecules to repurpose for Merkel cell carcinoma treatment (AID 1296009); settings: MCC and control cell lines, CellTiter-Glo viability, 72 h; series mostly up to 46 µM; further: nearly all actives have a fitted effect of over 60% in size
Procedure, shortened: as §2

UISO = assay: as above; settings: MCC and control cell lines, CellTiter-Glo viability, 72 h; series mostly up to 46 µM
Procedure, shortened: as §2

Es-2 = assay: Primary qHTS to identify gynecologic anti-cancer compounds using libraries of approved drugs and bioactive compounds (AID 1345084); settings: Gynecologic cancer cell panel viability, ATPlite luminescence, 48 h; series mostly up to 57.5 µM; further: nearly all actives have a fitted effect of over 55% in size
Procedure, shortened: as §3

Hek293T [2] = assay: as above; settings: Gynecologic cancer cell panel viability, ATPlite luminescence, 48 h, control line for the selectivity index; series mostly up to 57.5 µM
Procedure, shortened: as §3

HeLa = assay: as above; settings: Gynecologic cancer cell panel viability, ATPlite luminescence, 48 h; series mostly up to 57.5 µM
Procedure, shortened: as §3

HACAT [3] = assay: qHTS assay to identify novel small-molecules to repurpose for Merkel cell carcinoma treatment (AID 1296009); settings: MCC and control cell lines, CellTiter-Glo viability, 72 h; series mostly up to 44.8 µM; further: nearly all actives have a fitted effect of over 60% in size
Procedure, shortened: as §2

HEK293T [4] = assay: as above; settings: MCC and control cell lines, CellTiter-Glo viability, 72 h; at 44.8 µM (top of the series) unless noted
Procedure, shortened: as §2
On the % scale 0 is the no-effect control and ±100 the full control effect; potency means the concentration at half of the fitted maximal effect.

COc1cc2c(NC3CCN(C(C)C)CC3)nc(C3CCCCC3)nc2cc1OCCCN1CCCC1
Potency (HEK293): 7.43 µM (active) and 5.8 µM (active) | Potency (MCC-13): inactive | Potency (MKL-2): 6.62 µM (active) | Potency (C33A): 28.2 µM (active) | Potency (CAOV3): 6.31 µM (active) | Potency (CASKI): 20 µM (active) | Potency (JEG-3): 10 µM (active)

CN1CCN(c2ccc3nc(-c4c(N)c5c(F)cccc5[nH]c4=O)[nH]c3c2)CC1
Potency (HEK293): 1.66 µM (active) | Potency (KB-3-1): 16.6 µM (active) | Potency (NIH3T3): 1.32 µM (active) | Potency (MKL-1): 8.33 µM (active)

CCN(CC)CCCCNc1ncc2cc(-c3cc(OC)cc(OC)c3)c(NC(=O)NC(C)(C)C)nc2n1
Potency (HEK293): 4.18 µM (active) | max response (KB-3-1): -22.2% | Potency (MCC-13): inactive | Potency (MKL-1): inactive | Potency (MKL-2): inactive | Potency (WaGa): inactive

COc1ccc(CC2c3cc(OC)c(OC)cc3CC[N+]2(C)CCC(=O)OCCCCCOC(=O)CC[N+]2(C)CCc3cc(OC)c(OC)cc3C2Cc2ccc(OC)c(OC)c2)cc1OC (stereo unspecified)
max response (HaCat [1]): 3.6% | max response (KB-3-1): 4.25% and 0.363% | max response (NIH3T3): -6.84% | activity change, negative = cytotoxicity (MCC-13): -6.08% [at 9.22 µM] | activity change, negative = cytotoxicity (MCC-26): 2.59% [at 9.22 µM] | activity change, negative = cytotoxicity (MKL-1): -7.93% [at 9.22 µM] | activity change, negative = cytotoxicity (MKL-2): -23.6% [at 9.22 µM] | activity change, negative = cytotoxicity (UISO): -1.41% [at 9.22 µM] | activity change, negative = cytotoxicity (WaGa): -8.88% [at 9.22 µM]

COc1cc(C(=O)N2CCC(N3CCN(C)CC3)CC2)ccc1Nc1ncc2c(n1)N(C)c1ccccc1C(=O)N2C
Potency (HEK293): 11.8 µM (active) and 9.2 µM (active) | Potency (KB-3-1): 14.8 µM (active) and 16.4 µM (active) | Potency (NIH3T3): 13 µM (active) | Potency (MCC-13): inactive | Potency (MKL-2): 2.35 µM (active) | Potency (WaGa): 16.6 µM (active) | Potency (C33A): inactive | Potency (Es-2): inactive | Potency (Hek293T [2]): inactive | Potency (JEG-3): inactive

O=C(O)CCCc1c[nH]c2ccccc12
max response (HaCat [1]): 4.3% and 3.03% | max response (KB-3-1): 0.51% | outcome (KB-3-1): inactive | max response (NIH3T3): -1.55% and 2.66% | Potency (MCC-13): inactive | Potency (MCC-26): inactive | Potency (MKL-1): inactive | Potency (MKL-2): inactive | Potency (UISO): inactive | Potency (WaGa): inactive | Potency (C33A): inactive | Potency (CAOV3): inactive | Potency (CASKI): inactive | Potency (Es-2): inactive | Potency (HeLa): inactive | Potency (Hek293T [2]): inactive | Potency (JEG-3): inactive

c1cc(-c2cnn3cc(-c4ccc(OCCN5CCCCC5)cc4)cnc23)ccn1
Potency (HEK293): 3.32 µM (active) | Potency (KB-3-1): 3.72 µM (active) | Potency (NIH3T3): 0.372 µM (active) | Potency (MCC-13): 16.6 µM (active) | Potency (MKL-1): 11.8 µM (active) | Potency (UISO): 5.9 µM (active) | Potency (WaGa): 13.2 µM (active)

C[C@@H](Oc1cc(-n2cnc3ccc(CN4CCN(C)CC4)cc32)sc1C(N)=O)c1ccccc1C(F)(F)F
Potency (HEK293): 0.0332 µM (active) | Potency (KB-3-1): 0.0118 µM (active) | Potency (NIH3T3): 0.662 µM (active) | Potency (MKL-1): 0.0296 µM (active)

O=C(NCCS(=O)(=O)c1ccc(C(F)(F)F)cn1)c1ccc(Cl)cc1
outcome (HaCat [1]): inactive | outcome (KB-3-1): inactive | max response (NIH3T3): 1.91% | Potency (HACAT [3]): inactive | Potency (MCC-13): inactive | Potency (MCC-26): inactive | Potency (MKL-1): inactive | Potency (MKL-2): inactive | Potency (UISO): inactive | Potency (WaGa): inactive

CC1(C)OC2=C(C(=O)c3ccccc3C2=O)[C@H](NCc2ccccc2)[C@H]1O
Potency (HEK293): 8.33 µM (active) | Potency (KB-3-1): 9.35 µM (active) | Potency (NIH3T3): 11.8 µM (active) | Potency (MCC-13): 10.5 µM (active) | Potency (MKL-1): 3.32 µM (active)

COCCn1c2c([n+](Cc3cnccn3)c1C)C(=O)c1ccccc1C2=O
Potency (HaCat [1]): 0.0743 µM (active) | Potency (KB-3-1): 0.0148 µM (active) | Potency (NIH3T3): 16.6 µM (active) | Potency (MCC-13): 0.59 µM (active) | Potency (MCC-26): 0.296 µM (active) | Potency (MKL-1): 0.0023 µM (active) | Potency (UISO): 0.0187 µM (active) | Potency (WaGa): 0.0132 µM (active)

Cc1c(Cn2c(C)nc3c(C(=O)O)cc(N4CCOCC4)cc32)cccc1C(F)(F)F
outcome (HaCat [1]): inactive | max response (KB-3-1): 6.95% | outcome (KB-3-1): inactive | max response (NIH3T3): 3.21% and -3.58% | Potency (HACAT [3]): inactive | outcome (HEK293T [4]): inactive | Potency (MCC-13): inactive | Potency (MCC-26): inactive | Potency (MKL-1): inactive | Potency (MKL-2): inactive | Potency (UISO): inactive | Potency (WaGa): inactive | Potency (C33A): inactive | Potency (CASKI): inactive | Potency (Es-2): inactive | Potency (HeLa): inactive | Potency (Hek293T [2]): inactive | Potency (JEG-3): inactive

NC(=O)c1cccc2cn(-c3ccc([C@@H]4CCCNC4)cc3)nc12
Potency (HEK293): 6.51 µM (active) | max response (KB-3-1): -3.07% and -13.7% | max response (NIH3T3): -38.6% and -0.532% | Potency (MCC-13): inactive | Potency (MKL-1): 18.7 µM (active) | Potency (WaGa): 10.5 µM (active) | Potency (C33A): inactive | Potency (CAOV3): inactive | Potency (CASKI): inactive | Potency (HeLa): inactive | Potency (Hek293T [2]): inactive | Potency (JEG-3): inactive

Nc1ncnc2c1c(-c1cccc(OCc3ccccc3)c1)cn2C1CC(CN2CCCC2)C1 (stereo unspecified)
max response (HaCat [1]): -11.4% | outcome (HaCat [1]): inactive | Potency (KB-3-1): 18.7 µM (active) | Potency (NIH3T3): 14.8 µM (active) and 16.4 µM (active) | Potency (HACAT [3]): inactive | Potency (MCC-13): inactive | Potency (UISO): 10.5 µM (active) | Potency (C33A): inactive | Potency (Es-2): inactive

Cc1cc(Nc2cc(CN3CCOCC3)c3nc(C)c(Cc4ccc(Cl)cc4F)n3n2)n[nH]1
Potency (HaCat [1]): 14.8 µM (active) | max response (HaCat [1]): -23.1% | Potency (KB-3-1): 4.18 µM (active) and 5.17 µM (active) | Potency (NIH3T3): 13.2 µM (active) and 11.6 µM (active) | Potency (UISO): 23.5 µM (active) | Potency (C33A): inactive | Potency (CAOV3): inactive | Potency (CASKI): inactive | Potency (HeLa): 14.1 µM (active) | Potency (Hek293T [2]): inactive

CCC(=C(c1ccccc1)c1ccc(OCCN(C)C)cc1)c1ccccc1
max response (HaCat [1]): 2.08% | max response (KB-3-1): -16.9% | max response (NIH3T3): 1.38% | Potency (MCC-13): inactive | Potency (MCC-26): inactive
